This is an account of results in ChEMBL document CHEMBL3433997, “St. Jude Leishmania screening dataset” (2016).

Common to all, as to format: functional
In assay [1] the target is Solute carrier family 2, facilitated glucose transporter member 1 (Homo sapiens) (UniProt P11166). As to the kind of experiment: ST_JUDE_LEISH: Cytotoxicity at 2uM final concentration against transgenic Leishmania Mexicana promastigotes LmGLUT1 that are glucose transport deficient and complemented with the human glucose transporter GLUT1. Activity is measured by DNA content using SYBR green in vitro.

Assay [2] deals with Hexose transporter 1 (Plasmodium falciparum) (UniProt O97467). As to the kind of experiment: ST_JUDE_LEISH: Cytotoxicity at 2uM final concentration against transgenic Leishmania Mexicana promastigotes LmPfHT that are glucose transport deficient and complemented with the Plasmodium falciparum hexose transporter. Activity is measured by DNA content using SYBR green in vitro.
The target of assay [3] is Glucose transporter (Leishmania mexicana) (UniProt O61059). As to the kind of experiment: ST_JUDE_LEISH: Cytotoxicity at 2uM final concentration against transgenic Leishmania Mexicana promastigotes LmGT2 that are glucose transport deficient and complemented with the L. Mexicana glucose transporter 2. Activity is measured by DNA content using SYBR green in vitro.

Sequence of Solute carrier family 2, facilitated glucose transporter member 1 (Homo sapiens) (P11166 whole entry): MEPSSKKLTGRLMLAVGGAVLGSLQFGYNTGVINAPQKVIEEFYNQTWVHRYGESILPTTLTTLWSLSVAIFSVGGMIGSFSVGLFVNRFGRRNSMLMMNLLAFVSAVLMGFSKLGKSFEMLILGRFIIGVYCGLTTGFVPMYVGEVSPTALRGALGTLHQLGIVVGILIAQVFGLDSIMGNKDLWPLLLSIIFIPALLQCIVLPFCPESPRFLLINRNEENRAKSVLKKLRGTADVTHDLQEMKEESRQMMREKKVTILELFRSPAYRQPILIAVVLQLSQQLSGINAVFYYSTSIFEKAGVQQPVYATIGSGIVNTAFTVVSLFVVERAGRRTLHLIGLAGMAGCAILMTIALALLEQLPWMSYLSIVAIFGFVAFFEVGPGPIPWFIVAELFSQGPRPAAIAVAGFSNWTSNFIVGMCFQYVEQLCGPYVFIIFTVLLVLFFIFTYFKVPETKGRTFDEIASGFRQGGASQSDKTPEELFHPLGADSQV

Consider `Cc1nc(-c2cccc(NC(C)C(=O)Nc3cc(C(F)(F)F)ccc3N3CCOCC3)c2)cs1` (configuration not stated), for which the inhibition – broadly, the relative decrease from the control value, in per cent – in assay [1] stood at 0.08%; in assay [2] it was 0.47%; in assay [3], 0.96%.

In the case of `COc1ccc2nc(/N=C3\NC(c4ccccn4)(c4ccccn4)C(=O)N3C)[nH]c2c1`, the inhibition in assay [1] was 11.7%; in assay [2], 11.1%; in assay [3], 9.86%.

As to `CC(C)NC(=O)c1cccc(-c2ccc(OCCN3CCCC3c3cc4ccccc4[nH]3)cc2)c1` (configuration not stated), the inhibition in assay [1] was 1.77%; in assay [2], 3.47%; in assay [3], -1.97%.

On to `Cc1ccccc1C1CCN(C2CCC(NC(=O)/C=C/c3c[nH]c4ccccc34)CC2)CC1` (configuration not stated), for which the inhibition in assay [1] was 2.31%; in assay [2], 0.84%; in assay [3], -0.41%.

Regarding `Cc1cccc2nc(-c3cccc(-c4ccc(NC(=O)c5cnn6cccnc56)cc4)c3)[nH]c12`, the inhibition in assay [1] stood at 11.4%; in assay [2] it was 9.77%; in assay [3], 7.27%.

On to `CN1CCN(CC(=O)Nc2cccc(-c3ccc(-c4nc5cc(F)ccc5[nH]4)cc3)c2)CC1`, for which the inhibition is -1.54% in assay [1], 0.97% in assay [2] and 3% in assay [3].

With `O=C(N[C@@H](Cc1ccccc1)[C@H](O)CNCCC(F)(F)F)c1cccc(CCC2CC2)c1`, the inhibition in assay [1] is 0.82%; in assay [2], 1.82%; in assay [3] it was 2.39%.

For the compound `O=C(c1ccc(-c2ccc(-c3nc4cc(C(F)(F)F)ccc4[nH]3)s2)cc1)N1CCCCC1CN1CCC(O)C1` (configuration not stated), the figures for the inhibition in assay [1], in assay [2] and in assay [3] were 7.23%, 5.1% and 2.98%, respectively.

On to `CCCCCCCc1c2c(C)c(C(=O)OCC)nc-2cc2n1CC(C)=C2C`, for which the inhibition was 3.56% in assay [1], 2.2% in assay [2] and 3.09% in assay [3].

Turning to `O=C(CCCCCNC(=O)c1ccc(O)c(-c2ccc(Cl)c(Cl)c2)c1)NCCN1CCCC1`, the inhibition was found to be 1.19% in assay [1], 0.7% in assay [2] and 1.56% in assay [3].

Consider `CN1C(C)(C)CC(NC(=O)c2ccc(-c3nc4cc(Cl)c(Cl)cc4[nH]3)cc2)CC1(C)C`, for which the inhibition in assay [1] came to 2.52%; in assay [2], 2.2%; in assay [3], 2.38%.

Regarding `Cc1ccccc1CN1CCCN(Cc2ccc(C(=O)Nc3ccc(C(C)(C)C)cc3)cc2)CC1`, the inhibition was found to be 6.33% in assay [1], 3.39% in assay [2] and 3.55% in assay [3].

As to `Cc1ccnc(NC(=O)c2cc(-c3cccc([N+](=O)[O-])c3)nc3onc(C)c23)c1`, the inhibition in assay [1] was 6.8%; in assay [2], 7.59%; in assay [3] it was 4.35%.

Turning to `O=C(NC1CCCCC1)c1csc(C2CCCN(C(=O)c3ccc(O)c(-c4cccc(C(F)(F)F)c4)c3)C2)n1` (configuration not stated), the inhibition in assay [1] was 0.87%; in assay [2] it was 1.44%; in assay [3], -0.33%.

For the compound `CC1(C(=O)Nc2ccc([N+](=O)[O-])cc2O)CC2c3ccccc3C1c1ccccc12` (configuration not stated), the inhibition in assay [1] was determined as 2.18%; in assay [2] it was 3.79%; in assay [3] it was 0.74%.

`Cc1cccc2nc(-c3ccc(-c4ccc(NC(=O)NC5CC5c5ccccc5)cc4)cc3)[nH]c12` (configuration not stated): the inhibition in assay [1] was 0.9%; in assay [2], -1.52%; in assay [3], 4.78%.

Regarding `Cc1ccc(C2=NNC3(S2)C(=O)N(C)c2ccccc23)cc1` (configuration not stated), the inhibition stood at 5.66% in assay [1], 8.24% in assay [2] and 9.09% in assay [3].

As for `CCC(Cc1cnc2nc(N)nc(N)c2n1)c1ccc(C(=O)N[C@@H](CCC(=O)O)C(=O)O)cc1` (some centres not stated), the inhibition in assay [1] was 11.9%; in assay [2] it was 22.1%; in assay [3], 3.38%.

`COc1ccc(-c2ccc(CNCc3ccccc3)cc2)cc1S(=O)(=O)NCCN1CCCC1`: the inhibition in assay [1] was 4.97%; in assay [2], 1.92%; in assay [3] it was -1.36%.

Regarding `Cc1cc(Cl)c(S(=O)(=O)N(C)c2ccccc2)cc1OCC(=O)NC1CCCCC1`, the inhibition amounted to 1.65% in assay [1], 1.38% in assay [2] and 2.02% in assay [3].

As to `Cc1noc(C)c1-c1ccc2c(Nc3ccc(Cl)cc3)c(C(N)=O)cnc2c1`, the results for the inhibition in assay [1], in assay [2] and in assay [3] were 24.3%, 29.3% and 12.9%, respectively.

On to `O=S(=O)(c1ccc(OCc2ccc(Cl)cc2)cc1)c1cc2c(cc1OCc1ccccc1)CCN(CC1CC1)CC2`, for which the figures for the inhibition in assay [1], in assay [2] and in assay [3] were 0.01%, -1.17% and -3.24%, respectively.

Regarding `CCN(CC)/C(=N/C(=N)Nc1ccc(Br)cc1)NCCCCCCN/C(=N\C(=N)Nc1ccc(Br)cc1)N(CC)CC`, the inhibition in assay [1] is -1.08%; in assay [2], 0.19%; in assay [3] it was -0.11%.

With `O=C(/C=C/c1ccc(Cl)c(Cl)c1)NCCCCCN1CCC(NC(=O)Nc2ccc(Br)cc2)CC1`, the inhibition in assay [1] was -0.66%; in assay [2], -0.06%; in assay [3] it was -0.46%.

For `NOCCCCOc1ccc(Br)cc1`, the inhibition in assay [1] is 3.74%; in assay [2], 5.13%; in assay [3] it was 2.59%.

Turning to `COc1ccc2nccc([C@@H](O)CN3CCC(NC(=O)C(=Cc4ccc(Cl)cc4Cl)c4ccc(-c5ccccc5)cc4)CC3)c2c1`, the inhibition was found to be 6.27% in assay [1], 4.58% in assay [2] and 4.7% in assay [3].

Turning to `NC1=NC2(CCCCC2)N(OCCCCCCCCNc2nc(N)nc(N)n2)C(N)=N1`, the inhibition in assay [1] amounted to 4.34%; in assay [2], 5.05%; in assay [3] it was 5.12%.

Consider `O=C(Nc1ccc2c(c1)OCO2)NC1CCN(c2ccnc(NCc3ccc(F)cc3)n2)CC1`, for which the inhibition in assay [1] came out at 2.05%; in assay [2] it was 2.3%; in assay [3], 0.61%.

In the case of `O=C(NC(Nc1ccc([N+](=O)[O-])cc1)C(Cl)(Cl)Cl)c1cccc(Cl)c1` (configuration not stated), the inhibition is 4.07% in assay [1], 3.95% in assay [2] and 3.37% in assay [3].

As to `O=C(Nc1n[nH]c2nc(-c3ccco3)c(Br)cc12)c1ccc(CN2CCCC2)cc1`, the inhibition in assay [1] came to 1.9%; in assay [2], 3.71%; in assay [3], 3.01%.

With `CO/C(=C\C=C\c1cc2cc(Cl)c(Cl)cc2[nH]1)C(=O)NCCCN1CCN(c2cccc(CCCO)c2)CC1`, the inhibition turned out to be 6% in assay [1], 5.32% in assay [2] and 5.89% in assay [3].

For the compound `OC(CN1CCN(Cc2ccccc2)CC1)Cn1c(-c2ccccc2)c(-c2ccccc2)c2ccccc21` (configuration not stated), the figures for the inhibition in assay [1], in assay [2] and in assay [3] were 2.91%, 3.3% and 2.72%, respectively.

On to `CS(=O)(=O)Nc1ccc2[nH]cc(C3CCN(CCCCCNC(=O)/C=C/c4ccc(Cl)c(Cl)c4)CC3)c2c1`, for which the values for the inhibition in assay [1], in assay [2] and in assay [3] were 3.05%, 3.77% and 3.35%, respectively.

`Cc1nc(C)c(CC(=O)Nc2ccc(-c3cccc(-c4nc5cc(C(F)(F)F)ccc5[nH]4)c3)cc2)s1`: the inhibition in assay [1] turned out to be 13%; in assay [2], 10.6%; in assay [3], 8.58%.
